Results as given in PubChem BioAssay (NCI).
The panel holds about 83,000 compounds, 20% with a hit somewhere; the sample as a whole holds those more often.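 48-hour exposure, single concentration, 96-well plates; percent growth endpoint where 0 means no net growth. Active: below 10.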

How the values were obtained:
Assay in all cases: NCI-60 one-dose screen, 48 h (100 = growth as untreated, 0 = no growth, -100 = all killed)
HCT-15 colon = conditions: 10 µM unless noted
HT29 colon = conditions: 10 µM unless noted
SNB-75 CNS = conditions: 10 µM unless noted
SNB-19 CNS = conditions: 10 µM unless noted
U251 CNS = conditions: 10 µM unless noted
SK-MEL-5 melanoma = conditions: 10 µM unless noted
UACC-62 melanoma = conditions: 10 µM unless noted
LOX IMVI melanoma = conditions: 10 µM
SK-MEL-28 melanoma = conditions: 10 µM unless noted
SK-MEL-2 melanoma = conditions: 10 µM unless noted
EKVX NSCLC = conditions: 10 µM unless noted
SN12C renal = conditions: 10 µM unless noted
UO-31 renal = conditions: 10 µM unless noted
TK-10 renal = conditions: 10 µM unless noted
ACHN renal = conditions: 10 µM unless noted
CAKI-1 renal = conditions: 10 µM unless noted
A498 renal = conditions: 10 µM unless noted
CCRF-CEM leukemia = conditions: 10 µM unless noted
MOLT-4 leukemia = conditions: 10 µM unless noted
PC-3 prostate = conditions: 10 µM unless noted

Measured: growth

CCOP(=O)(OCC)/C(=C\N1C(=O)CC(=O)NC1=S)C(=O)OC
inactive: HCT-15 colon 102% | HT29 colon 111% | SNB-75 CNS 90.2% | SNB-19 CNS 98.6% | U251 CNS 94.7% | SK-MEL-5 melanoma 99% | UACC-62 melanoma 98.6% | LOX IMVI melanoma 98.6% | SK-MEL-28 melanoma 107% | SK-MEL-2 melanoma 118% | EKVX NSCLC 98.9% | SN12C renal 101% | UO-31 renal 90% | TK-10 renal 112% | ACHN renal 99.5% | CAKI-1 renal 97.4% | A498 renal 87.7% | CCRF-CEM leukemia 103% | MOLT-4 leukemia 100%

Cc1c(Cl)cccc1N=C=S
inactive: HCT-15 colon 107% | HT29 colon 104% | SNB-75 CNS 70.6% | SNB-19 CNS 93.5% | U251 CNS 106% | PC-3 prostate 89.6% | UACC-62 melanoma 97.4% | LOX IMVI melanoma 103% | SK-MEL-28 melanoma 132% | SK-MEL-2 melanoma 99.5% | EKVX NSCLC 89.1% | SN12C renal 99.9% | UO-31 renal 81.1% | TK-10 renal 106% | ACHN renal 99.3% | CAKI-1 renal 88.8% | A498 renal 117% | CCRF-CEM leukemia 94.6% | MOLT-4 leukemia 109%

C(=C\c1ccncc1)/c1ccncc1
inactive: HCT-15 colon 96.3% | HT29 colon 99% | SNB-75 CNS 89.6% | SNB-19 CNS 94.5% | U251 CNS 97.1% | SK-MEL-5 melanoma 101% | UACC-62 melanoma 90.1% | LOX IMVI melanoma 94.2% | SK-MEL-28 melanoma 104% | SK-MEL-2 melanoma 88.2% | EKVX NSCLC 105% | SN12C renal 101% | UO-31 renal 84.7% | TK-10 renal 102% | ACHN renal 98.9% | CAKI-1 renal 129% | A498 renal 120% | CCRF-CEM leukemia 101%

O=C(O)c1ccccc1Cc1ccc2c(c1)CCCC2
inactive: HCT-15 colon 104% | HT29 colon 107% | SNB-75 CNS 87.2% | SNB-19 CNS 102% | U251 CNS 111% | PC-3 prostate 103% | UACC-62 melanoma 96.4% | LOX IMVI melanoma 109% | SK-MEL-28 melanoma 108% | SK-MEL-2 melanoma 113% | EKVX NSCLC 119% | SN12C renal 102% | UO-31 renal 73.1% | TK-10 renal 103% | ACHN renal 104% | CAKI-1 renal 98.5% | A498 renal 107% | CCRF-CEM leukemia 106% | MOLT-4 leukemia 97.9%

CCOC(=O)/C(C)=C\c1ccc(OC)c(OC)c1
inactive: HCT-15 colon 101% | HT29 colon 106% | SNB-75 CNS 92.9% | SNB-19 CNS 107% | U251 CNS 94% | PC-3 prostate 97.5% | UACC-62 melanoma 101% | LOX IMVI melanoma 98% | SK-MEL-28 melanoma 108% | SK-MEL-2 melanoma 112% | EKVX NSCLC 102% | SN12C renal 104% | UO-31 renal 95.1% | TK-10 renal 104% | ACHN renal 103% | CAKI-1 renal 96.1% | A498 renal 95.7% | CCRF-CEM leukemia 88.8% | MOLT-4 leukemia 94.5%

Nc1ccc(F)cc1F
inactive: HCT-15 colon 108% | HT29 colon 106% | SNB-75 CNS 97.1% | SNB-19 CNS 109% | U251 CNS 106% | PC-3 prostate 89.1% | UACC-62 melanoma 100% | LOX IMVI melanoma 102% | SK-MEL-28 melanoma 92.7% | SK-MEL-2 melanoma 101% | EKVX NSCLC 105% | SN12C renal 100% | UO-31 renal 98.4% | TK-10 renal 106% | ACHN renal 102% | CAKI-1 renal 94.7% | A498 renal 107% | CCRF-CEM leukemia 102% | MOLT-4 leukemia 107%

Cc1ccc2[nH]c3ccccc3c2c1
inactive: HCT-15 colon 79.6% | HT29 colon 102% | SNB-75 CNS 98.4% | SNB-19 CNS 105% | U251 CNS 96.2% | PC-3 prostate 89.1% | UACC-62 melanoma 98.4% | LOX IMVI melanoma 97% | SK-MEL-28 melanoma 111% | SK-MEL-2 melanoma 109% | EKVX NSCLC 108% | SN12C renal 109% | UO-31 renal 91.3% | TK-10 renal 106% | ACHN renal 110% | CAKI-1 renal 97.3% | A498 renal 82.5% | CCRF-CEM leukemia 92.8% | MOLT-4 leukemia 94.4%

CCNC(=O)OCCc1c2ccccc2nc2ccccc12
inactive: HCT-15 colon 104% | HT29 colon 103% | SNB-75 CNS 81.3% | SNB-19 CNS 111% | U251 CNS 97% | SK-MEL-5 melanoma 104% | UACC-62 melanoma 99.1% | LOX IMVI melanoma 88.4% | SK-MEL-28 melanoma 97.7% | SK-MEL-2 melanoma 111% | EKVX NSCLC 115% | SN12C renal 119% | UO-31 renal 92.2% | TK-10 renal 132% | ACHN renal 94.1% | CAKI-1 renal 121% | A498 renal 111% | CCRF-CEM leukemia 73.7% | MOLT-4 leukemia 76.4%

Cc1[nH]c(=S)[nH]c(=O)c1C
inactive: HCT-15 colon 99.4% | HT29 colon 104% | SNB-75 CNS 93.4% | SNB-19 CNS 103% | U251 CNS 92.4% | SK-MEL-5 melanoma 100% | UACC-62 melanoma 105% | LOX IMVI melanoma 104% | SK-MEL-28 melanoma 110% | SK-MEL-2 melanoma 107% | EKVX NSCLC 109% | SN12C renal 106% | UO-31 renal 96.4% | TK-10 renal 107% | ACHN renal 96.6% | CAKI-1 renal 103% | A498 renal 110% | CCRF-CEM leukemia 96.9% | MOLT-4 leukemia 89.3%
